Results: PubChem BioAssay AID743482 (Broad Institute, 2014)
The source made the active and inactive calls.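 How the source made its calls: active means falling viability signal whose fitted half-maximal concentration is at most twice the highest tested dose; inconclusive means flat fit with a moderate drop, or a poor curve fit; inactive means the rest.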

assay: HepG2 viability loss by ATP level – cell-based, CellTiter-Glo luminescence, dry powder, cytotoxicity control, dose response (AID 743482); conditions: 72 h; series mostly up to 26 µM

Row | SMILES | outcome
1 | CC(=O)Nc1ccc2c(c1)C(=O)N([C@H](C)CO)C[C@H](C)[C@H](CN(C)C(=O)Nc1ccc(F)cc1)OCCCC[C@H](C)O2 | inactive
2 | C[C@H]1CCCCO[C@H](CN(C)C(=O)Nc2cccc3ccccc23)[C@@H](C)CN([C@@H](C)CO)C(=O)c2cc(NC(=O)C3CCCCC3)ccc2O1 | inactive
3 | C[C@H](CO)N1C[C@H](C)[C@H](CN(C)C(=O)Nc2ccc3c(c2)OCO3)OCCCC[C@H](C)Oc2ccc(NC(=O)NC3CCCCC3)cc2C1=O | inactive
4 | C[C@H](CO)N1C[C@H](C)[C@H](CN(C)C(=O)Nc2ccccc2)OCCCC[C@H](C)Oc2ccc(NC(=O)Nc3ccccc3)cc2C1=O | inactive
5 | C[C@H]1CCCCO[C@@H](CN(C)C(=O)Nc2ccc(F)cc2)[C@@H](C)CN([C@@H](C)CO)C(=O)c2cc(NC(=O)C3CCCCC3)ccc2O1 | inactive
6 | C[C@H]1CCCCO[C@@H](CN(C)C(=O)Nc2ccc3c(c2)OCO3)[C@@H](C)CN([C@@H](C)CO)C(=O)c2cc(NC(=O)NC3CCCCC3)ccc2O1 | inactive
7 | C[C@H](CO)N1C[C@H](C)[C@H](CN(C)C(=O)Nc2ccc(F)cc2)OCCCC[C@H](C)Oc2ccc(NC(=O)Nc3ccccc3)cc2C1=O | inactive
8 | C[C@@H]1CCCCO[C@@H](CN(C)C(=O)Nc2cccc3ccccc23)[C@@H](C)CN([C@@H](C)CO)C(=O)c2cc(NC(=O)C3CCCCC3)ccc2O1 | inactive
9 | C[C@@H]1CCCCO[C@H](CN(C)C(=O)Nc2cccc3ccccc23)[C@H](C)CN([C@@H](C)CO)C(=O)c2cc(NC(=O)C3CCCCC3)ccc2O1 | inactive
10 | C[C@H]1CCCCO[C@@H](CN(C)C(=O)Nc2ccccc2)[C@@H](C)CN([C@@H](C)CO)C(=O)c2cc(NC(=O)NC3CCCCC3)ccc2O1 | inactive
11 | C[C@@H]1CCCCO[C@@H](CN(C)C(=O)Nc2cccc3ccccc23)[C@H](C)CN([C@@H](C)CO)C(=O)c2cc(NC(=O)C3CCCCC3)ccc2O1 | inactive
12 | COc1ccc(S(=O)(=O)N(C)C[C@@H]2OCCCC[C@H](C)Oc3ccc(NS(=O)(=O)c4ccc(F)cc4)cc3C(=O)N([C@@H](C)CO)C[C@@H]2C)cc1 | inactive
13 | COc1ccc(NC(=O)N(C)C[C@@H]2OCCCC[C@H](C)Oc3ccc(NC(=O)NC4CCCCC4)cc3C(=O)N([C@H](C)CO)C[C@@H]2C)cc1 | inactive
14 | COc1ccc(NC(=O)N(C)C[C@@H]2OCCCC[C@H](C)Oc3ccc(NC(=O)C4CCCCC4)cc3C(=O)N([C@H](C)CO)C[C@@H]2C)cc1 | inactive
15 | C[C@H](CO)N1C[C@H](C)[C@H](CN(C)C(=O)Nc2ccc(F)cc2)OCCCC[C@H](C)Oc2ccc(NC(=O)NC3CCCCC3)cc2C1=O | inactive
16 | C[C@H](CO)N1C[C@H](C)[C@@H](CN(C)C(=O)Nc2cccc3ccccc23)OCCCC[C@H](C)Oc2ccc(NC(=O)C3CCCCC3)cc2C1=O | inactive
17 | C[C@@H]1CN([C@@H](C)CO)C(=O)c2cc(NC(=O)C3CCCCC3)ccc2O[C@@H](C)CCCCO[C@@H]1CN(C)C(=O)Nc1cccc2ccccc12 | inactive
18 | C[C@H](CO)N1C[C@H](C)[C@H](CN(C)C(=O)Nc2ccccc2)OCCCC[C@H](C)Oc2ccc(NC(=O)Nc3ccc4c(c3)OCO4)cc2C1=O | inactive
19 | C[C@H](CO)N1C[C@H](C)[C@H](CN(C)C(=O)Nc2ccc(F)cc2)OCCCC[C@H](C)Oc2ccc(NC(=O)C3CC3)cc2C1=O | inactive
20 | C[C@H](CO)N1C[C@H](C)[C@H](CN(C)C(=O)Nc2ccc(C(F)(F)F)cc2)OCCCC[C@H](C)Oc2ccc(NC(=O)CCC(F)(F)F)cc2C1=O | inactive
21 | C[C@H](CO)N1C[C@H](C)[C@H](CN(C)C(=O)Nc2ccccc2)OCCCC[C@H](C)Oc2ccc(NC(=O)CCC(F)(F)F)cc2C1=O | inactive
22 | COc1ccc(S(=O)(=O)N(C)C[C@@H]2OCCCC[C@H](C)Oc3ccc(NS(=O)(=O)c4ccc(Cl)cc4)cc3C(=O)N([C@@H](C)CO)C[C@@H]2C)cc1 | inactive
23 | C[C@H](CO)N1C[C@H](C)[C@H](CN(C)C(=O)Nc2ccccc2F)OCCCC[C@H](C)Oc2ccc(NC(=O)C3CCCCC3)cc2C1=O | inactive
24 | C[C@H](CO)N1C[C@H](C)[C@H](CN(C)C(=O)Nc2ccc(C(F)(F)F)cc2)OCCCC[C@H](C)Oc2ccc(NC(=O)NC3CCCCC3)cc2C1=O | inactive
25 | C[C@@H]1CCCCO[C@@H](CN(C)C(=O)Nc2cccc3ccccc23)[C@@H](C)CN([C@H](C)CO)C(=O)c2cc(NC(=O)C3CCCCC3)ccc2O1 | inactive
26 | C[C@H](CO)N1C[C@H](C)[C@H](CN(C)C(=O)Nc2cccc3ccccc23)OCCCC[C@H](C)Oc2ccc(NC(=O)CCC(F)(F)F)cc2C1=O | inactive
